Hits are enriched below; roughly 5.2% of the tested compounds scored in any of these assays.
esBAF inh: Bmi1 luciferase reporter increase in mESCs, primary screen, esBAF inhibitor project, mouse ES cells, Bmi1 luciferase knock-in, single point; 24 h; 100% = twice the neutral-well signal; reporter increase, % at 12.5 µM; 2% of 350,000 active; AID 602393, 2012; in the data active = activation above about 40%;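 note: 0% = median of the plate's neutral control wells and 100% = double that signal; a rise in the Bmi1 reporter signal indicates esBAF inhibition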
Vif inh: HIV Vif self-association inhibitors, primary screen, imaging, HEK293T, single point. HEK293T cells, Vif self-association by quenched fluorescence, 24 h. inhibition, % at 7.49 µM. 0.35% of 340,000 active; in the data active = inhibition above about 50%, passing the limit was not always enough
NadD inh: inhibitors of S. aureus NadD, primary screen, biochemical, colorimetric, uHTS; 0.78% of 360,000 active; Nicotinate-nucleotide adenylyltransferase NadD (Staphylococcus aureus N315); inhibition, % at 20 µM; purified NadD enzyme, colorimetric absorbance read-out; in the data active = inhibition above about 26%
SMARCA2 activ: SMARCA2 (BRM) function activators, primary screen, cell-based, luminescence, high throughput | MG213 cells, MMTV-luciferase reporter, dexamethasone, overnight | activation, % at 9.1 µM | 1% of 370,000 active | AID 652017, 2013; in the data active = activation above about 7.8%;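 note: 0% = vehicle wells and 100% = reference activator wells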
NR3A LBD binder: binders of NR3A ligand-binding domain, primary screen, biophysical, differential scanning fluorimetry, uHTS; Glutamate receptor ionotropic, NMDA 3A (GRIN3A) ligand-binding domain; NR3A LBD differential scanning fluorimetry, Tm shift; 0% = protein alone, 100% = glycine-bound protein; Tm shift relative to glycine control, % at 25 µM; 2.5% of 340,000 active;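 active = melting temperature shift of at least 10% of the positive control shift, at one fixed dose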
SKN-1 block: suppressors of acrylamide-induced Pgst-4::GFP reporter in worms, primary screen, SKN-1 inhibitor project, whole organism, uHTS, GFP/RFP fluorescence ratio, strain VP596; C. elegans VP596 Pgst-4::GFP/RFP ratio, 24 h; inhibition, % at 21.8 µM; AID 624304, 2012; 0.49% of 360,000 active;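 active = interference check ratio from 0.5 to 1.5 plus GFP to RFP signal ratio inhibition reaching or exceeding a fixed threshold, cut at about 30% in these data, passing the limit was not always enough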
Starred values were filed as active, the others as inactive.

CCCNC(=O)N1C[C@H](O)COC[C@H]2O[C@H](CC(=O)N[C@@H]3CCN(Cc4ccccc4)C3)CC[C@@H]21 was read as esBAF inh -2.
For CCN(CC)CCn1c(C)nc2c(sc3nc4c(cc32)COC(C)(C)C4)c1=O the results were NR3A LBD binder 1.
For O=c1sc2ccccc2n1CCOc1ccccc1 the results were esBAF inh 45*, Vif inh -3, NadD inh -5, SMARCA2 activ 1, NR3A LBD binder 2 and SKN-1 block 13.
`O=[N+]([O-])c1ccc2nc(NS(=O)(=O)c3ccc(Cl)cc3)sc2c1` gave esBAF inh -4, Vif inh inconclusive, NadD inh 0, SMARCA2 activ -2, NR3A LBD binder 18* and SKN-1 block -8.
`Cc1ccc(/C=N/Nc2ccccn2)s1` gave esBAF inh 57*, Vif inh -6, NadD inh -4, SMARCA2 activ 5, NR3A LBD binder -1 and SKN-1 block -8.
Screening Clc1ccc(OCc2nc(-c3ccncc3)no2)cc1 returned esBAF inh 62*, Vif inh -3, NadD inh 2, SMARCA2 activ 2, NR3A LBD binder -1 and SKN-1 block 31.
Screening COCCNC(=O)C[C@@H]1C=C[C@H](NS(=O)(=O)c2ccc(C)cc2)[C@H](CO)O1 returned esBAF inh -2.
C[C@@H]1CN([C@H](C)CO)C(=O)c2cc(NC(=O)Nc3ccc4c(c3)OCO4)ccc2O[C@@H]1CN(C)S(=O)(=O)c1cn(C)cn1 was read as esBAF inh -3.
Screening Cc1cccc(S(=O)(=O)N2CC[C@@H]3[C@H](CO)Nc4ccc(C#Cc5cccc(F)c5)cc4[C@@H]32)c1 returned esBAF inh 3.
`CCCC#Cc1ccc2c(c1)O[C@H](CN(C)C(=O)CC1CC1)[C@@H](C)CN([C@@H](C)CO)S2(=O)=O` gave esBAF inh -1.
Screening Clc1nc(-c2ccccn2)nc2scc(-c3ccccc3)c12 returned Vif inh -10, NadD inh 5, SMARCA2 activ 4, NR3A LBD binder 24* and SKN-1 block 9.
For O=C(Nc1ccccc1)Nc1ccccn1 the results were esBAF inh 45*, Vif inh 0, NadD inh 1, SMARCA2 activ 5, NR3A LBD binder 0 and SKN-1 block 21.
C[C@@H]1CCCCO[C@@H](CN(C)Cc2ccncc2)[C@H](C)CN([C@@H](C)CO)C(=O)c2cc(NC(=O)c3ccccc3)ccc2O1 was read as esBAF inh -8.
Cc1ccc(Cl)cc1N1CCN(C(=O)Cn2ccc3ccccc3c2=O)CC1 was read as esBAF inh 6, Vif inh -22, NadD inh -7, SMARCA2 activ -6, NR3A LBD binder -7 and SKN-1 block 15.
Screening Cc1cc(N/N=C/c2ccc([N+](=O)[O-])o2)nc2ccccc12 returned Vif inh -1, NadD inh 14, SMARCA2 activ 1, NR3A LBD binder 14* and SKN-1 block 22.
`CC(=O)N(C)C[C@@H]1Oc2ncc(-c3cccnc3)cc2C(=O)N([C@@H](C)CO)C[C@H]1C` gave esBAF inh -6.
COC(=O)c1ccc(/C=N/NC(=O)c2ccc3nc[nH]c3c2)cc1 was read as esBAF inh -2, Vif inh -2, NadD inh 1, SMARCA2 activ 0, NR3A LBD binder 11* and SKN-1 block 4.
CO[C@H]1CN(C)C(=O)c2ccc(NS(=O)(=O)c3ccc(C)cc3)cc2OC[C@@H](C)N(C(=O)NC(C)C)C[C@H]1C was read as esBAF inh -2.
O=C(NCc1cccc2ccccc12)c1cccs1 was read as esBAF inh 55*, Vif inh -5, NadD inh -7, SMARCA2 activ 4, NR3A LBD binder 0 and SKN-1 block 2.
Screening CN(Cc1cc(-c2ccccc2)on1)C(=O)c1cc(COc2c(F)cccc2F)on1 returned esBAF inh 54*, Vif inh -2, NadD inh -8, SMARCA2 activ 5, NR3A LBD binder 0 and SKN-1 block 9.
Screening O=C(Nc1nccs1)c1cccc(N2C(=O)C3C4C=CC(C4)C3C2=O)c1 (stereo not given) returned Vif inh 4, NadD inh 3, SMARCA2 activ -3, NR3A LBD binder 0 and SKN-1 block 0.
`CCn1c(SCC(=O)Nc2cc(C)on2)nnc1-c1ccncc1` gave esBAF inh -3, Vif inh -5, NadD inh 0, SMARCA2 activ -3, NR3A LBD binder 3 and SKN-1 block 5.
`COc1cccc(C2C(C(=O)NCc3ccccc3)=C(C)Nc3ncnn32)c1` (stereo not given) gave esBAF inh 8, Vif inh 13, NadD inh 10, SMARCA2 activ -1, NR3A LBD binder -1 and SKN-1 block -14.
Screening COc1ccc(-c2ccc3n(c2=O)C[C@H]2[C@H](CO)[C@@H](C(=O)NCC4CC4)[C@@H]3N2S(C)(=O)=O)cc1 returned esBAF inh 1.
Screening CCCCn1nnc(NC(=O)c2cc3ccccc3o2)n1 returned esBAF inh 59*, NadD inh 3, SMARCA2 activ 4, NR3A LBD binder 1 and SKN-1 block -15.
`COc1ccccc1NC(=S)N=Nc1c(O)[nH]c2ccc(Br)cc12` gave esBAF inh 15, Vif inh -3, NadD inh 30*, SMARCA2 activ -4, NR3A LBD binder 8 and SKN-1 block -1.
For CN1CCN(S(=O)(=O)c2ccc(NC(=O)c3ccc(Br)s3)cc2)CC1 the results were esBAF inh 6, Vif inh -12, NadD inh -11, SMARCA2 activ 4, NR3A LBD binder 29* and SKN-1 block -13.
For CC/C(=N/Nc1ccc(Cl)cc1)c1cnnc(SC)n1 the results were Vif inh -6, NadD inh 1, SMARCA2 activ 0, NR3A LBD binder 17* and SKN-1 block -2.
Screening CCOC(=O)c1sc(N/N=C/c2cc(Br)c(O)c(OC)c2)nc1C returned esBAF inh -6, Vif inh -4, NadD inh 6, SMARCA2 activ 1, NR3A LBD binder 14* and SKN-1 block 18.
